TDP1 block = TDP1 (human) enzyme inhibition | Q9NUW8 | 350,000 compounds, 0.28% hits | recombinant TDP1, AlphaScreen DNA substrate cleavage | Potency, µM (top dose mostly 130 µM), usual class: inhibitors; note: nearly all actives have a fitted effect of over 40% in size
Target sequence (Q9NUW8 whole entry, looked up): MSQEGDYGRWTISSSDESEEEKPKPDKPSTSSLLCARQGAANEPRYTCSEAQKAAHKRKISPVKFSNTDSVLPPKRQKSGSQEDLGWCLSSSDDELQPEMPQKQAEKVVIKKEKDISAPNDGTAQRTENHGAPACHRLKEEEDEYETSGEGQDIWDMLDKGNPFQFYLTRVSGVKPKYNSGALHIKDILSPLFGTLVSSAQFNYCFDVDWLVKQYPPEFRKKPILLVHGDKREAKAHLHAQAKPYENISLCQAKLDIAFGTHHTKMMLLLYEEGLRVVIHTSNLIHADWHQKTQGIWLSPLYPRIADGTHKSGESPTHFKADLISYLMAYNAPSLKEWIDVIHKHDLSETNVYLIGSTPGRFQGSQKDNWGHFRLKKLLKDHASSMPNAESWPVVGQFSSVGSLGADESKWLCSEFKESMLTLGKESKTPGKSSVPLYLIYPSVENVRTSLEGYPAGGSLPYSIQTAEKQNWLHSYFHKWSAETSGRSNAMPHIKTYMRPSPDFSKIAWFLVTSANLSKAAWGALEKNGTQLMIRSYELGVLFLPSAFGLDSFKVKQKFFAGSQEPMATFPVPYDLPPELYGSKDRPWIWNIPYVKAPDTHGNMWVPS
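AlphaScreen read-out: signal falls as enzyme removes the 3' tyrosine-FITC from a 5'-biotinylated DNA oligo (15 nM, 5 min, RT). Enzyme was E. coli-made recombinant Tdp1 at 1 nM, exposed to compound for 15 min beforehand; beads 10 ug/ml, 10 min.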
TDP1 cell noCPT = qHTS for Inhibitors of human tyrosyl-DNA phosphodiesterase 1 (TDP1): qHTS in cells in absence of CPT; DT40 Tdp1-/- hTDP1 cells, no CPT, ATP luminescence, 48 h; 420,000 compounds, 15% hits; Potency, µM (highest dose often 46.2 µM), usual class: inhibitors; AID 686978, 2013; note: nearly all actives have a fitted effect of over 55% in size
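Chicken DT40 Tdp1-/- cells complemented with human TDP1, screened without camptothecin (DMSO vehicle only), 400 cells/well. Compounds pin-transferred, cells incubated at 37 °C for at least 48 hr. Growth read as ATP-dependent luminescence (CellTiter-Glo, 30 min at RT).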
DT40 TDP1 CPT = growth inhibition of DT40 Tdp1-/-;hTDP1 cells with camptothecin (screen for TDP1 inhibitors); AID 686979; chicken DT40 Tdp1-/-;hTDP1 cells + 20 nM CPT, ATP luminescence, 48 h; Potency, µM (titrated, usually from 46.2 µM), actives largely listed as inhibitors; 420,000 compounds, 12% hits; note: nearly all actives have a fitted effect of over 55% in size
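Chicken DT40 Tdp1-/- cells complemented with human TDP1, 400 cells/well, exposed to compounds plus 20 nM camptothecin for at least 48 h at 37 C; viability read as ATP content by CellTiter-Glo luminescence.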
CtBP-E1A inh = CtBP/E1A binding inhibition. activity change, % (test concentration not listed). AID 651724. AlphaScreen GST-E1A/His-CtBP binding, 1536-well; active compounds read low. 340,000 compounds, 0.49% hits; in the data active = activity change below about -65%; inconclusive = mostly about -30% to -63%
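In 5 uL wells, 23 nL compound meets equimolar GST-E1A and His-CtBP (5X stock 125 nM each) for 2 h, 37 °C. Beads (5X, 50 ug/mL) then 1 h, 37 °C, dark.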
Six1-Eya2 blk = Six1/Eya2 interaction inhibition; Q15475+O00167; AlphaScreen GST-Six1/His-Eya2 binding, biochemical; active compounds read low; activity change, % (test concentration not listed); 360,000 compounds, 0.56% hits; AID 651725; in the data active = activity change below about -65%; inconclusive = mostly about -30% to -63%
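Compounds are tested against tagged Six1 and Eya2 proteins bridged by glutathione donor and nickel acceptor beads; after a one-hour incubation at 37 °C without light, AlphaScreen emission is recorded.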
IL-1B inflam inh = inflammasome signaling inhibition, IL-1 beta readout; THP-1 LPS/ATP IL-1B secretion, AlphaLISA, 16 h; active compounds read low; activity change, % at 57.5 µM; 360,000 compounds, 4.7% hits; in the data active = activity change below about -50%; inconclusive = mostly about -30% to -49%
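THP-1 cells pretreated 1 hr with compounds (up to 57.5 uM final), then stimulated with LPS (250 ng/mL final) plus ATP (1.25 mM final); secreted IL-1B measured by AlphaLISA after 16 hr, decreased signal indicating inhibition.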
Hits are given with their value; i = inactive; ? = inconclusive; nt = no result given; ! = repeats disagree; [ ] = remark or other dose. A selection: hits, their analogues and other compounds. The true share with any hit is near 18%. Unless noted, calls come from the whole dose curve; as a rule, active = well fitted curve in the direction sought with a large enough effect; inconclusive = small, poorly fitted or top-dose-only effect, or another doubt; inactive = no such curve, though single readings can be large; an effect the other way counts as inactive or inconclusive.

SMILES | TDP1 block | TDP1 cell noCPT | DT40 TDP1 CPT | CtBP-E1A inh | Six1-Eya2 blk | IL-1B inflam inh
COc1ccc(/C=C2\SC(=S)N(CCCC(=O)N3CCN(C)CC3)C2=O)cc1 | i[0.0935 µM] | ? | ? | i | ? | -91
COc1cccc(C(=O)Nc2cccc(-c3cn4c(C)csc4n3)c2)c1OC | i | 16µM | 18µM | nt | nt | nt
CC(=O)n1nc(-c2ccc(C)cc2)nc1NCc1ccc(F)cc1 | i | i | i | i | i | i
Cc1ccc2[nH]c(O)c(N=NC(=O)C3CC3c3ccccc3)c2c1Br (configuration not stated) | i | 23µM | 21µM | i | i | i
CCOC(=O)c1c(C)[nH]c(C)c1C(=O)Cn1nnc(-c2ccccc2C)n1 | i | ? | 15µM | i | i | i
COc1ccc(NC(=O)CN(C)C(=O)c2ccccc2Sc2ncnc3sc(C)c(C)c23)cc1 | i | 23.1µM | ? | i | i | i
Cc1cnc2cc([N+](=O)[O-])ccc2n1 | i | i | i | i | i | i
Cc1ccccc1NC(=O)CCC(=O)N/N=C/c1cc([N+](=O)[O-])ccc1O | i | 16µM | ? | -88 | -79 | i
O=C(Nc1ccc(F)c(F)c1)C1CCN(S(=O)(=O)c2cccc3nonc23)CC1 | i | ? | ? | i | i | ?
CCOC(=O)c1cc(S(=O)(=O)Nc2cc(F)ccc2C)[nH]n1 | i | i | i | nt | nt | nt
COc1ccc(N2CCC(CNC(=O)Nc3ccccc3)C2)cc1 (configuration not stated) | i | ? | i | ? | ? | i
CN(C)C(CNC(=O)CSc1nc2sc3c(c2c(=O)n1C)CCCC3)c1ccccc1 (configuration not stated) | i | 21µM | 23µM | i | i | i
Cc1cccc(-n2c(SCC(=O)NCc3ccc4c(c3)OCO4)nc3ccccc3c2=O)c1 | i | ? | ? | i | i | i
COc1cc(F)cc(C2=CC(=O)C[C@H](c3ccc(F)cc3)C2)c1 | i | ? | ? | i | i | ?
COc1ccc([N+](=O)[O-])cc1CN1CCN(c2ncc(Cc3ccccc3)cn2)CC1 | nt | 18µM | 21µM | i | i | i
Nc1nonc1-n1nnc(C(=O)N/N=C/c2ccc(Cl)cc2Cl)c1CN1CCOCC1 | i[0.0935 µM] | i | i | i | i | i
Cc1ccc(-c2[nH]c(-c3ccccc3)nc2SCC(=O)NCC2CCCO2)cc1 (configuration not stated) | i[12.3 µM] | 23.1µM | 14.6µM | i | i | i
COc1ccccc1NC(=O)CSc1nc2c(oc3ccccc32)c(=O)n1-c1ccc(C)cc1 | i | 8.2µM | 18µM | nt | nt | nt
CCc1nnc(NC(=O)CCC(=O)N2CCN(Cc3ccccc3)CC2)s1 | i | i | i | i | i | i
Cc1cc(NC(=O)COC(=O)C2CCN(C(=O)c3ccc(Cl)cc3)CC2)no1 | i | i | i | i | i | i
O=C1Nc2ccccc2/C1=C\C(=O)c1ccccc1 | nt | 2.1µM | 2.9µM | i | i | i
Cc1ccc(S(=O)(=O)N2CCOCC2)cc1NC(=O)COC(=O)CNC(=O)c1ccc(C(C)(C)C)cc1 | i | i | i | i | i | i
CN(C)CCC(=O)N1c2ccccc2Sc2ccc(Cl)cc21 | i | i | i | i | i | -59
COc1ccc(-c2csc(C(C)(O)c3ccccc3)n2)cc1 (configuration not stated) | nt | ? | 16µM | i | i | i
CCC1(C)Cc2ccccc2-c2nc(NCCO)n(-c3ccccc3)c(=O)c21 (configuration not stated) | i | 4.6µM | 4.1µM | i | i | i
SMILES | TDP1 block | TDP1 cell noCPT | DT40 TDP1 CPT | CtBP-E1A inh | Six1-Eya2 blk | IL-1B inflam inh
CCSc1ncc(Cl)c(C(=O)Nc2ccc(S(=O)(=O)N3CCC(C)CC3)cc2)n1 | i | 5.8µM | 14.6µM | nt | nt | nt
O=C(Nc1ccc(Br)cn1)c1coc(=O)c(Br)c1 | nt | 3.66µM | 1.46µM | i | i | ?
NC(=S)NNc1cc(Cl)cc(Cl)c1 | i | ? | 13µM | i | i | i
COc1ccccc1-c1noc(CCC(=O)Nc2cccc(C(F)(F)F)c2)n1 | i | ? | ? | i | i | i
O=C1C[C@H]2C=CCc3cccc(c32)CN1Cc1cccc(F)c1 | nt | 10µM | 16µM | nt | nt | nt
Cc1ccc(C(C(=O)NC2CCCC2)N(C(=O)CNC(=O)c2ccco2)c2ccccc2)o1 (configuration not stated) | i | i | i | i | i | i
COC(=O)[C@@H]1[C@@H](C#N)C2(c3ccccc3-c3ccccc32)N(c2ccc(Cl)cc2)N1C#N | i | 3.66µM | 3.26µM | i | ? | ?
COc1cccc(NC(=O)NNC(=O)c2ccc3c(c2)NC(=O)C(C)(C)O3)c1 | nt | i | i | i | i | i
